Measured values published in PubChem BioAssay (NCI).
The panel holds about 79,000 compounds, 15% with a hit somewhere; the sample as a whole holds those more often. Values without a mark were called inactive. The source made the active and inactive calls. Rule as the data show it: active = growth inhibition above about 70%; inactive = the rest.

Tests used:
[1] = NCI Yeast Anticancer Drug Screen. Data for the rad50 strain (AID 155);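 also: 0% = growth of vehicle-only cultures of the same strain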; settings: S. cerevisiae rad50 strain growth inhibition, active compounds read high
Method in brief: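 Genetically altered yeast (DNA repair pathway); compound treatment; growth inhibition vs vehicle ctrl.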

[2] = NCI Yeast Anticancer Drug Screen. Data for the mec2-1 strain (AID 157); settings: S. cerevisiae mec2-1 strain, active compounds read high
Method in brief: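 Readout is yeast growth inhibition, normalised to vehicle-treated controls, in the mec2-1 strain exposed to compound.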

[3] = NCI Yeast Anticancer Drug Screen. Data for the sgs1 mgt1 strain (AID 161);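 also: 0% = growth of cultures given vehicle only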; settings: S. cerevisiae sgs1 mgt1 strain, active compounds read high
Method in brief: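 Yeast cells carrying a defined DNA-repair defect were exposed to test compounds. Growth inhibition was measured relative to vehicle-treated controls.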

[4] = NCI Yeast Anticancer Drug Screen. Data for the cln2 rad14 strain (AID 165);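 also: 0% = growth equal to vehicle treated cultures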; settings: S. cerevisiae cln2 rad14 strain, active compounds read high
Method in brief: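 Relative to vehicle controls, growth inhibition of compound-treated cln2 rad14 yeast was recorded.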

[5] = NCI Yeast Anticancer Drug Screen. Data for the bub3 strain (AID 167); settings: S. cerevisiae bub3 mutant strain, active compounds read high
Method in brief: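 Yeast carrying a defined mutation is treated with each compound, and growth is compared with that of vehicle-exposed cells to give inhibition.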

[6] = NCI Yeast Anticancer Drug Screen. Data for the mlh1 rad18 strain (AID 175); settings: S. cerevisiae mlh1 rad18 strain growth inhibition, active compounds read high
Method in brief: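 Test agents were incubated with a yeast strain of defined genotype (DNA damage repair defect). Inhibition of growth was derived by comparison with vehicle-exposed cultures.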

[7] = at 5.0 µM (retest, dose inferred, filed as 0.5)
[8] = at 50.0 µM (retest, dose inferred, filed as 5.0)

Compound | growth inhibition [1, 7] | growth inhibition [1, 8] | growth inhibition ([1]; at 50.0 µM) | growth inhibition [2, 7] | growth inhibition [2, 8] | growth inhibition ([2]; at 50.0 µM) | growth inhibition [3, 7] | growth inhibition [3, 8] | growth inhibition ([3]; at 50.0 µM) | growth inhibition [4, 7] | growth inhibition [4, 8] | growth inhibition ([4]; at 50.0 µM) | growth inhibition [5, 7] | growth inhibition [5, 8] | growth inhibition ([5]; at 50.0 µM) | growth inhibition [6, 7] | growth inhibition [6, 8] | growth inhibition ([6]; at 50.0 µM)
[N-]=[N+]=Nc1c(C=O)c(=O)n(-c2ccccc2)c2ccccc12 | 8% | 57% | 67.2% | -1% | 60% | 80.4% (active) | -5% | 47% | 79% (active) | 0% | 29% | 63.5% | -23% | 26% | 63.6% | 6% | 67% | 68.7%
COc1ccc(/C=C2\CCC/C(=C\c3ccc(OC)cc3)C2=O)cc1 | 26% | -17% | -5.5% | -9% | -17% | -11.3% | 2% | -17% | -2.1% | -21% | -20% | -72.2% | -5% | -5% | 1.05% | -8% | -14% | 9.55%
C1=CN2C(c3ccccc3)=NN(c3ccccc3)[C@@H]2c2ccccc21 | -4% | 70% (active) | 60.6% | -6% | 53% | 42% | -3% | 50% | 56.3% | 0% | 22% | 27.8% | 1% | 79% (active) | 59.5% | 2% | 72% (active) | 54.8%
COc1ccccc1/C=C1\Sc2scc(-c3ccc(O)c(O)c3)[n+]2C1=O | -5% | 99% (active) | 98.9% (active) | -8% | 99% (active) | 98.9% (active) | -11% | 99% (active) | 99.3% (active) | -7% | 99% (active) | 97.2% (active) | -14% | 99% (active) | 98.8% (active) | 7% | 99% (active) | 99% (active)
CC1=C(C(=O)Nc2cccc(C(F)(F)F)c2)C(c2ccccc2F)C(C(=O)Nc2cccc(C(F)(F)F)c2)=C(C)N1 | 46% | 46% | 78.4% (active) | 46% | 46% | 78.9% (active) | 29% | 29% | 85.9% (active) | 21% | 21% | 85.7% (active) | 37% | 37% | 85.2% (active) | 47% | 47% | 80.4% (active)
O=c1c2ccccc2[nH]c2c1[nH]c1ccccc12 | 10% | 23% | 37% | 11% | 25% | -11.7% | 5% | 24% | -1.65% | 7% | 11% | 83.4% (active) | 7% | 22% | -20.6% | 12% | 28% | 19.9%
COc1ccc(C2N(Cc3ccc(Cl)cc3)CCN2Cc2ccc(Cl)cc2)cc1 | 9% | 70% (active) | 46.6% | 9% | 59% | 32.2% | 37% | 89% (active) | 71.2% (active) | 21% | 53% | 69.2% | 34% | 91% (active) | 25.9% | 25% | 72% (active) | 50.5%
COc1ccccc1C(=O)c1c(C(=O)O)ccc2ccccc12 | -2% | -17% | 3.8% | -6% | -28% | 6.9% | -3% | -25% | 7.75% | -17% | -3% | 27.6% | -10% | -5% | 13.7% | -4% | -1% | 48.6%
NC(CSSCC(N)C(=O)Nc1ccc2ccccc2c1)C(=O)Nc1ccc2ccccc2c1 (configuration not stated) | 42% | 98% (active) | 88.6% (active) | 42% | 100% (active) | 91.7% (active) | 54% | 100% (active) | 91.7% (active) | 21% | 99% (active) | 90.3% (active) | 37% | 99% (active) | 89.5% (active) | 68% | 99% (active) | 88% (active)
O=C1c2ccccc2C(=O)N1C(=NCc1ccccc1)c1ccccc1 | 7% | 70% (active) | 64.2% | 2% | 68% | 63.4% | 4% | 42% | 64% | 3% | 64% | 5.55% | -3% | 66% | 55.2% | 4% | 78% (active) | 83.2% (active)
O=C1c2ccccc2C(=O)c2cc(N3C(=O)C=CC3=O)ccc21 | 54% | 83% (active) | 90.7% (active) | 50% | 89% (active) | 92% (active) | 96% (active) | 98% (active) | 91.5% (active) | 53% | 99% (active) | 91.7% (active) | 97% (active) | 97% (active) | 87.8% (active) | 47% | 80% (active) | 91.5% (active)
OCCc1cccc2ccc3ccccc3c12 | 0% | 62% | 85.9% (active) | -1% | 55% | 92.8% (active) | -4% | 59% | 94.2% (active) | -1% | 59% | 88.2% (active) | 1% | 66% | 90.4% (active) | 2% | 66% | 91.8% (active)
CCCCCCCCCCCCOc1c(Cl)cc(Cl)c(Cl)c1Cc1c(O)c(Cl)cc(Cl)c1Cl | 1% | 86% (active) | 97.5% (active) | 0% | 92% (active) | 98.5% (active) | 2% | 72% (active) | 98.3% (active) | -2% | 87% (active) | 97.2% (active) | 0% | 89% (active) | 96.4% (active) | 2% | 87% (active) | 97.7% (active)
O=[N+]([O-])c1ccc(NNS(=O)(=O)c2ccccc2)c([N+](=O)[O-])c1 | 3% | -7% | 5.85% | -13% | -4% | 16.3% | -3% | 13% | 10.3% | -33% | -17% | -18.2% | 4% | 13% | -2% | 0% | 16% | 13.8%
O=C1C(c2ccccc2)CS(=O)(=O)CC1c1ccccc1 (configuration not stated) | -10% | 0% | 14% | -8% | 7% | 2.85% | 5% | 7% | 57.1% | 3% | -4% | 7% | -3% | -12% | -7.65% | 13% | 9% | 12.6%
CC(=O)NC1CCCCC1CC1CCCCC1 (configuration not stated) | -146% | -23% | 19.2% | -48% | -44% | 20.1% | -63% | -32% | 35.8% | -57% | -52% | 79.2% (active) | -68% | -49% | 24% | -125% | -138% | 16.9%
O=C1CCCC2c3ccccc3NC12 (configuration not stated) | -147% | -137% | 1.85% | -50% | -57% | 34.6% | -64% | -64% | -2% | -51% | -56% | 78.7% (active) | -68% | -75% | -17.9% | -139% | -111% | 9.5%
Cc1cc(N)cc(C)c1-c1c(N)cc(Br)cc1Br | -1% | -10% | 98.1% (active) | -3% | -6% | 97.5% (active) | -4% | -9% | 98.3% (active) | 1% | -10% | 96.6% (active) | -7% | -13% | 98.1% (active) | -2% | -9% | 97.9% (active)
CCCCCCCCCCNCCSSCCNC(C)=O | 89% (active) | 98% (active) | 99.2% (active) | 87% (active) | 99% (active) | 99.4% (active) | 97% (active) | 99% (active) | 99.3% (active) | 79% (active) | 92% (active) | 98.4% (active) | 90% (active) | 98% (active) | 99.5% (active) | 90% (active) | 99% (active) | 99.3% (active)
